Shown are actives, neighbours in structure and some others; about 19% of the full set was active somewhere.
KB-V1 cytotox: qHTS assay for MDR1-selective chemotherapeutics: Primary screen using the drug-selected MDR subline cells KB-V1. 400,000 compounds, 3.4% hits. AID 1347076, 2019. Potency, µM (series often up to 46.1 µM), hits mostly cytotoxic. KB-V1 MDR cells viability, CellTiter-Glo, 72 h; also: nearly all actives have a fitted effect of over 60% in size
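Readout: CellTiter-Glo luminescence, 10 min after addition. Cells: KB-V1 MDR subline, 72 h at 37 degrees C with compound. Analysis: corrected, normalized data fitted to concentration-effect curves.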
HT1080 IDH1KD tx: qHTS for induction of synthetic lethality in tumor cells producing 2HG: qHTS for the HT-1080-IDH1KD cell line; HT-1080 IDH1 knockdown viability, ATP luminescence, 48 h; Potency, µM (top dose mostly 46.1 µM), without a hit: top-dose activity, negative = toxicity, hits mostly cytotoxic; 360,000 compounds, 2% hits; AID 686971, 2013;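 also: 0% = DMSO wells and -100% = cell-free medium wells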
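IDH1KD HT-1080 cells, 750/well, RPMI + 5% FBS; compound pinned after 2 h settling; 48 h, 37 °C; CellTiter-Glo luminescence; % activity normalised to DMSO and no-cell wells; curves fitted, classed by r2 and efficacy.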
KB-3-1 tox: qHTS assay for MDR1-selective chemotherapeutics: Primary screen using the parental adenocarcinoma cell KB-3-1; KB-3-1 viability, CellTiter-Glo ATP luminescence, 72 h; Potency, µM (doses to about 46.1 µM), most hits filed as cytotoxic; 400,000 compounds, 1.4% hits; also: nearly all actives have a fitted effect of over 60% in size
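Luminescent ATP read-out (CellTiter-Glo) measures survival of drug-naive KB-3-1 cells after 72 h compound exposure at 37 °C. Titration series was screened from lowest to highest concentration, with DMSO vehicle plates as background controls.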
HT1080-NT tox: qHTS for induction of synthetic lethality in tumor cells producing 2HG: qHTS for the HT-1080-NT fibrosarcoma cell line. 360,000 compounds, 1.6% hits. HT-1080-NT fibrosarcoma viability, CellTiter-Glo ATP luminescence, 48 h. Potency, µM (titrated, usually from 46.1 µM), inactives show at the highest dose activity, negative = less viability, most hits filed as cytotoxic;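 also: NT is the 2HG producing partner of a matched IDH1 knockdown line; 0% = DMSO-treated cells and -100% = media-only wells without cells; nearly all actives have a fitted effect of over 55% in size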
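A 48-hour cytotoxicity screen used HT-1080-NT cells plated 2 hours before compound delivery. ATP-based CellTiter-Glo luminescence measured viability, normalized to DMSO and no-cell controls.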
DT40 TDP1 CPT: qHTS for Inhibitors of human tyrosyl-DNA phosphodiesterase 1 (TDP1): qHTS in cells in presence of CPT | Potency, µM (top dose mostly 46.2 µM), for inactives: at the top dose activity change, negative = growth inhibition, most hits filed as inhibitors | 420,000 compounds, 12% hits | chicken DT40 Tdp1-/-;hTDP1 cells + 20 nM CPT, ATP luminescence, 48 h; also: nearly all actives have a fitted effect of over 55% in size
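Chicken DT40 Tdp1-/- cells stably complemented with human TDP1 were seeded at 400 cells/well in medium containing 20 nM camptothecin, exposed to pin-transferred compounds, and grown at 37 °C for at least 48 hr. Viability was read as ATP luminescence.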
DT40 TDP1 no CPT: qHTS for Inhibitors of human tyrosyl-DNA phosphodiesterase 1 (TDP1): qHTS in cells in absence of CPT; Potency, µM (series often up to 46.2 µM), for inactives: at the top dose activity change, negative = growth inhibition, hits mostly inhibitors; AID 686978, 2013; DT40 Tdp1-/- hTDP1 cells, no CPT, ATP luminescence, 48 h; 420,000 compounds, 15% hits; also: nearly all actives have a fitted effect of over 55% in size
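Readout: luminescence from CellTiter-Glo after 30 min in the dark at RT. Cells: DT40 Tdp1-/- with stable hTDP1, 400/well. Exposure: compounds alone, ≥48 hr, 37 °C.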
An asterisk follows results filed as active; i = inactive; u = inconclusive; x = no result shown; ! = not active in a repeat; [ ] = dose if it differs, or a comment. Calls follow the shape of the dose curve; as a rule, active = well fitted curve in the direction sought with a large enough effect; inconclusive = small, poorly fitted or top-dose-only effect, or another doubt; inactive = no such curve, though single readings can be large; an effect the other way counts as inactive or inconclusive. Unless noted, % is scaled to controls: 0 for no effect and ±100 for the full control effect; potency is read from the fitted curve at half-maximal effect.

SMILES | KB-V1 cytotox | HT1080 IDH1KD tx | KB-3-1 tox | HT1080-NT tox | DT40 TDP1 CPT | DT40 TDP1 no CPT
CCN1/C(=C/c2cc[n+](C)cc2)C=Cc2cc(C)ccc21 | i | u | 2.9µM* | -5% | 0.23µM* | 0.18µM*
O=C(CNS(=O)(=O)c1ccccc1)OCC(=O)c1c[nH]c2ccccc12 | i | -3% | i | 5% | -20% | -3%
Nc1c(C(=O)Nc2ccc(Cl)c(C(=O)O)c2)sc2nc3c(cc12)CCCC3 | x | 4% | x | 0% | -1% | 15%
Cc1ccc(S(=O)(=O)N2CCCc3cc(NS(=O)(=O)c4cc(F)ccc4F)ccc32)cc1 | i | x | u | x | 23µM* | 18µM*
CCOc1cc(OCC)nc(S(C)(=O)=O)n1 | i | 14% | i | 21% | 21µM* | 15µM*
O=C(Nc1ccc(Cl)cc1)c1ccc(S(=O)(=O)N2CCOCC2)cc1 | i | -7% | i | 3% | u | u
C(=C\c1ccccc1)/CN1CCN(C(CCc2ccccc2)c2nnnn2-c2ccc3c(c2)OCCO3)CC1 (stereo not given) | i | u | i | u | 10µM* | 21µM*
Cc1ccc(-c2nc(NC(=O)CSc3ccc4ccccc4n3)ns2)cc1 | i | 17% | i | 3% | 15µM*! | u
O=C(COC(=O)/C=C/c1ccco1)Nc1cccc([N+](=O)[O-])c1 | i | -4% | i | 3% | -7% | -12%
N#Cc1cnn(-c2ccccc2)c1NC(=O)c1ccccc1F | i | 6% | i | 9% | 0% | 12%
O=C(CNC(=O)c1cccc(F)c1)NC1CC1 | x | 0% | x | 0% | -2% | -3%
CCCCN(c1nc2ccccc2nc1Cl)S(=O)(=O)c1ccc(C)cc1 | u | u | i | -25% | 21µM* | 9.2µM*
CN(Cc1ccccc1)C(=O)Cn1ncc2c3ccccc3n(Cc3cccc(Cl)c3)c2c1=O | i | x | i | x | u | u
Cn1cc(-c2cc3n(n2)CCC(=O)N3CCCC(=O)Nc2ccccc2F)c2ccccc21 | i | x | i | x | u | 23µM*
COc1cccc(-c2ccnc(-n3ncc(C(=O)NCc4cccnc4)c3C3CC3)n2)c1 | x | x | x | x | -9%[9.04 µM] | u
COc1cc(-c2nc3ccccc3c(=O)n2N)cc(OC)c1OC | i | 8% | i | 11% | -1% | u
Cc1ccc(O)c(NC(=O)c2cccc(S(=O)(=O)N3CCCCC3)c2)c1 | i | -11% | i | -3% | u | u
Cc1cc(C)cc(Oc2nc3c(c(=O)n(C)c(=O)n3C)n2Cc2ccc(F)cc2)c1 | i | x | i | x | u | u
COc1ccc(S(=O)(=O)N2CCOCC2)cc1NC(=O)Cc1cccs1 | i | 23% | u | 0% | 14% | -2%
COc1ccc([N+](=O)[O-])cc1NC(=O)c1ccc(C)o1 | i | 0% | i | 0% | 9% | 3%
Cc1cc(N2CCN(C)CC2)nc2ccc(NC(=O)c3ccc(C(C)(C)C)cc3)cc12 | u | x | u | x | 7.3µM* | 4.6µM*
O=C(CC(C(=O)O)c1ccc(Cl)cc1)c1ccc(Br)cc1 (stereo not given) | i | 1% | i | -1% | 8% | -14%
CC(NC(=O)C1CC2CCCC(C1)C2=O)c1ccccc1 (stereo not given) | i | 21% | i | 20% | 2% | -9%
O=C(c1ccc(Cl)cc1)N1CCC(O)(CSc2ccc(Cl)cc2Cl)CC1 | u | u | u | u | 16µM* | u
CCCCNc1c(C(=O)OCC)c(C)nc2c1cnn2CC | u | -20% | i | -10% | 13µM* | 21µM*
SMILES | KB-V1 cytotox | HT1080 IDH1KD tx | KB-3-1 tox | HT1080-NT tox | DT40 TDP1 CPT | DT40 TDP1 no CPT
Cc1ccc(-c2nc(=Nc3c(C)cc(C)cc3C)sn2-c2ccccc2)cc1 | u | x | u | x | 5µM* | 2.2µM*
Cc1ccc(NC(=O)c2c(Nc3ccccc3C)sc(C(=O)c3ccccc3)c2N)cc1 | i | x | u | x | u | 5.8µM*
COC1CCCN(Cc2c(C(=O)N3CCN(C4CCCCC4)CC3)nc3ccccn23)C1 (stereo not given) | i | 4% | i | 0% | -4% | -1%
Cn1c(=O)c2c(nc(CN3CCCCC3)n2Cc2c(F)cccc2Cl)n(C)c1=O | i | 12% | i | 2% | u | 23µM*
Cc1ccc(NC(=O)c2sc3ncn(CC(=O)N4CCN(c5ccccn5)CC4)c(=O)c3c2C)cc1Cl | i | 0% | i | -11% | u | 15µM*
CCc1cc(-c2[nH]ncc2-c2ccc(OC)cc2)c(O)cc1O | u | u | u | u | u | 18µM*
C#CCN(C(=O)C1CCC(=O)N(CCc2cccc(F)c2)C1)C1CCCCC1 (stereo not given) | u | -3% | i | 4% | 18µM* | 6.5µM*
COc1ccc(CCNC(=O)c2nnn(-c3cccc(C)c3)c2N)cc1OC | 9.2µM* | 1% | i | 9% | u | u
CCOc1ccc(OCC)c(NC(=O)CCC(=O)N2CCOc3ccccc32)c1 | u | x | i | x | 26µM* | 26µM*
CCN(C[C@H]1N[C@@](CC)(C(=O)OC)[C@H]2C(=O)N(C)C(=O)[C@@H]12)S(=O)(=O)c1ccc(C(C)(C)C)cc1 | i | -9% | i | -4% | u | u
CC1CCCCN1C(=O)c1cc(-c2ccc3c(c2)OCO3)on1 (stereo not given) | i | 2% | i | 12% | 9% | 1%
COc1cccc(-c2sc3ccc(OC)cc3c2-c2ccc(C(N)=O)cc2)c1 | i | -19% | i | u | u | -23%
CCOC(=O)c1ccc(NC(=S)Nc2ccccn2)cc1 | i | -22% | i | -16% | u | 15µM*
